# Data from PubChem BioAssay.
# The source made the active and inactive calls.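 Rule for the calls, unless noted: active = fluorescence slope after compound addition differing from the mean of all screened samples at 99.7% confidence, in either direction; inactive = the rest.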
# How the values were obtained:
# [1] = inhibitors of TNFa-induced NFkB p65 translocation, primary screen, imaging, HUVEC, MLSMR starter and 10KST1 sets (AID 438;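 active = inhibition above 20% together with a positive visual image hit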;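 note: compound added about 3h40 before a 20 min TNFalpha stimulation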;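 for inhibition: signal is the nuclear over cytoplasmic p65 intensity ratio per well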); details: HUVEC TNFa-induced p65 nuclear translocation; cell count: measured here: nuclei count (cytotoxicity indicator), at 2.08 µM; inhibition: at 2 µM, stronger effect = higher value, 0% TNFa-plus-vehicle, 100% no-TNFa wells
# [2] = reduction of polyQ htt aggregates in cells – imaging, exon1htt(103Q)mCFP cells, high-content imaging, primary screen (AID 483;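 active = visual image review flags a hit and inhibition of aggregation exceeds 20%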;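 note: compound exposure lasted 3 days before fixation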;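 for nuclei count: percent of the per-plate median nuclei count of sample wells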); details: exon1htt(103Q)mCFP cell line, aggregate imaging, at 2 µM; inhibition of aggregation: stronger effect = higher value; nuclei count: measured here: cell count, toxicity
# [3] = endothelial E-selectin expression blockers – imaging, HUVEC, immunofluorescence, MLSMR starter and 10KST1 sets, primary screen (AID 487;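 active = visually confirmed hit in the image check and inhibition above 20%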;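 for inhibition: signal is fraction of cell area covered by stained E-selectin grains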;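 for nuclei count: 100% = median nuclei count of all wells on the same plate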); details: HUVEC TNFalpha-induced E-selectin immunofluorescence imaging, at 2 µM; inhibition: stronger effect = higher value; nuclei count: measured here: cell number, toxicity
# [4] = biological target: Voltage-gated potassium channel subunit beta-2 (Rattus norvegicus) (UniProt P62483); assay: inhibitors of rat Kvbeta2 reductase activity – biochemical, NADPH fluorescence, primary screen (AID 622;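 active = fluorescence slope higher than the sample average by over 3 SD, cut at about -0.22 in these data, passing the limit was not always enough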;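 note: slope of raw intensity against log time taken from 70 to 1610 s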); details: recombinant KvBeta, 4-cyanobenzaldehyde reduction, at 10 µM, stronger effect = higher value
# [5] = biological target: Voltage-gated potassium channel subunit beta-2 (Rattus norvegicus) (UniProt P62483); assay: enhancers of rat Kvbeta2 NADPH turnover – biochemical, NADPH fluorescence, primary screen (AID 623;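 active = NADPH fluorescence slope more negative than the mean of all samples by about 3 SD, 99.7% confidence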;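 note: fluorescence intensity change per second fitted from 20 to 320 s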); details: Recombinant KvBeta, NADPH fluorescence decrease slope, 10 min; at 10 µM; stronger effect = lower value
# [6] = biological target: Alpha-2C adrenergic receptor (Homo sapiens) (UniProt P18825); assay: compounds altering alpha2C-coupled GIRK flux – cell-based, HEK293 alpha2C/GIRK1/2, thallium flux, primary screen (AID 624); details: thallium flux BTC fluorescence, at 10 µM, actives lie on both sides;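 note: slope of fluorescence ratio to pre-addition baseline per second over 15 to 24 s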
# [7] = blockers of RIG-like receptor reporter activation – cell-based, Sendai virus stimulus, luciferase, 10K MLSCN set, TLR/RLR signaling modifier project, primary screen (AID 602276;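 active = inhibition at or above 50% at 10 µM; inactive = inhibition below 50%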;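 note: firefly luciferase from ISG56 promoter only with Renilla not read in this screen; 0% = Sendai virus plus DMSO and 100% = medium plus DMSO without virus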); details: HEK293 RL24 IRF3 luciferase reporter, at 10 µM, stronger effect = higher value
# [8] = TLR3 IRF3 reporter activation blockers – cell-based, poly I:C stimulus, luciferase, 10K MLSCN set, primary screen (AID 602277;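 active = inhibition of the reporter signal at or above 50%; inactive = inhibition below 50%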); details: HEK293-TLR3 RL24 IRF3 luciferase reporter, at 10 µM, stronger effect = higher value
# Alpha-2C adrenergic receptor (Homo sapiens), sequence (P18825 whole entry, looked up): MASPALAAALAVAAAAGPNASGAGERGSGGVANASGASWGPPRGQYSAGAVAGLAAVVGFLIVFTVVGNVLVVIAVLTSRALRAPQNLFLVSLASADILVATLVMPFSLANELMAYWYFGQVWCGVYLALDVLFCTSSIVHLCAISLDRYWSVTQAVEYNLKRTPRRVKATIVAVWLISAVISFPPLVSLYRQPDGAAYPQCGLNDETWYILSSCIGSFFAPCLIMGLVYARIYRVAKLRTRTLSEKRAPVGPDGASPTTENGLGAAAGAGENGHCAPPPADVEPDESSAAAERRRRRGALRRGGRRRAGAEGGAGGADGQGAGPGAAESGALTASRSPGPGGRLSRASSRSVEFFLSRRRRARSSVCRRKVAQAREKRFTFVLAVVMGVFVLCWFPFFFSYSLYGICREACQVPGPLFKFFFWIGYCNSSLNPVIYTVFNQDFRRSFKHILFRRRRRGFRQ
# Voltage-gated potassium channel subunit beta-2 (Rattus norvegicus), sequence (P62483 whole entry, looked up): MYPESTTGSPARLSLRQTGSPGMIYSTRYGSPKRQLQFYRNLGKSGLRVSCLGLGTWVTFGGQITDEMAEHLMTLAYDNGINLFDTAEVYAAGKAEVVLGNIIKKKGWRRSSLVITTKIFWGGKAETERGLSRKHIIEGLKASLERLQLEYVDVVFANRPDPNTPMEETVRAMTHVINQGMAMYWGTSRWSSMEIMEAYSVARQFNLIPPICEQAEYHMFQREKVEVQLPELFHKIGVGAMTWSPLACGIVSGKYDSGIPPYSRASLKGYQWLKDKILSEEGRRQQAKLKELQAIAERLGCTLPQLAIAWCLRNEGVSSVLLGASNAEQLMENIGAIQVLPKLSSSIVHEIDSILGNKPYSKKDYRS
SMILES,cell count [1],inhibition [1],inhibition of aggregation [2],nuclei count [2] [%],inhibition [3],nuclei count [3] [%],fluorescence slope [4],NADPH fluorescence slope [5],slope [6],inhibition [7],inhibition [8]
CCSc1nnc(NC(=O)CCNS(=O)(=O)c2cc(Br)cnc2N)s1,243,-1.3% (inactive),3.8% (inactive),93.5,32.4% (inactive),80.5,-0.444 (inactive),1.8e-05 (inactive),0.0065 (inactive),2.91% (inactive),8.81% (inactive)
C=CCSC1=C(C#N)C(c2ccccc2Cl)CC(=O)N1 (centres undefined),407,-6.5% (inactive),28.2% (inactive),74.3,-59% (inactive),171,-0.561 (inactive),5.8e-06 (inactive),0.0048 (inactive),25.7% (inactive),14.1% (inactive)
C=C(C)COc1ccc(-c2n[nH]c(C)c2-c2ccccc2)c(O)c1,456,-8% (inactive),3.7% (inactive),99.2,0.8% (inactive),81.8,-0.46 (inactive),-3.2e-05 (inactive),0.00246 (inactive),-6.65% (inactive),11.2% (inactive)
Cc1ccc(C)c(-n2c(CNC(=O)c3ccco3)nnc2SCC(=O)Nc2nnc(C)s2)c1,656,-6.4% (inactive),20.8% (inactive),99.5,3.7% (inactive),120,-0.528 (inactive),-3e-05 (inactive),0.0063 (inactive),14.2% (inactive),36.2% (inactive)
COc1ccc(OCc2nc(C#N)c(N3CCN(c4ccc(OC)cc4)CC3)o2)cc1,479,2.9% (inactive),-2.2% (inactive),73.6,15.1% (inactive),89.2,-0.421 (inactive),2.3e-05 (inactive),0.0041 (inactive),-5.28% (inactive),3.87% (inactive)
Cc1cnc(C(=O)OCC(=O)Nc2ccc(Oc3ccccc3)cc2)cn1,566,-16.3% (inactive),-29.2% (inactive),107,-1.5% (inactive),122,-0.367 (inactive),-8.3e-06 (inactive),0.00457 (inactive),-29.5% (inactive),-39.7% (inactive)
CCOC(=O)N1CCN(C(=O)c2csc3c2CCCCC3)CC1,775,-27.2% (inactive),15.1% (inactive),121,-86% (inactive),106,-0.311 (inactive),1.7e-05 (inactive),0.00586 (inactive),-2.32% (inactive),9.33% (inactive)
COc1ccc(N2CCN(c3ccc(NC(=O)C4CCCCC4)cc3C#N)CC2)cc1,676,-0.6% (inactive),-30.8% (inactive),104,-14.3% (inactive),121,-0.586 (inactive),-1.7e-05 (inactive),0.00529 (inactive),4.18% (inactive),7.51% (inactive)
COc1ccc(C(=O)Nc2nc(C)c(C(=O)N(C)C)s2)cc1OC,435,2.8% (inactive),5.4% (inactive),102,-16.9% (inactive),91.8,-0.461 (inactive),2.3e-06 (inactive),0.00371 (inactive),-7.68% (inactive),-30.5% (inactive)
Cc1nn(C)c(C)c1NC(=O)CCSc1nc(-c2ccco2)cc(C(F)(F)F)n1,491,-2.2% (inactive),10.3% (inactive),108,23.6% (inactive),100,-0.432 (inactive),-6.1e-05 (inactive),0.00599 (inactive),4.67% (inactive),-10.1% (inactive)
O=C(CSc1nnc(Cc2cccs2)n1Cc1ccco1)Nc1cccc(Cl)c1,677,-3.5% (inactive),-13.8% (inactive),108,-30.1% (inactive),116,-0.397 (inactive),1.1e-05 (inactive),0.0045 (inactive),13.6% (inactive),31.6% (inactive)
COc1ccc(NC(=O)C(C)Oc2ccc(/C(C)=N\O)cc2)cc1 (centres undefined),581,2.7% (inactive),13.8% (inactive),114,24.1% (inactive),105,-0.307 (inactive),3.7e-05 (inactive),0.00609 (inactive),14.5% (inactive),19.2% (inactive)
C[C@@H]1C[C@H](O)c2cc(Cl)ccc2N1,404,-7.2% (inactive),17.5% (inactive),97.5,-39.2% (inactive),114,-0.594 (inactive),-1.8e-05 (inactive),0.0061 (inactive),11% (inactive),27.1% (inactive)
O=C(Nc1ccc(NC(=O)c2ccco2)nc1)c1cccnc1,505,19.2% (inactive),-0.5% (inactive),93.2,1% (inactive),89.3,-0.472 (inactive),-2.2e-05 (inactive),0.00492 (inactive),-21.2% (inactive),-50% (inactive)
